# According to the antibiotic and cytotoxicity screens of Wong et al. (2023):
# Out of some 39,000 compounds screened, about 500 (1.3%) were called active. The entries come from a sample that favours actives as a whole.
# Tested on: S. aureus RN4220
# Test: growth inhibition call (relative growth <= 0.2)
# Conditions: 50 µM
row,SMILES,growth inhibition call
1,C[C@H]1CN([C@@H](C)CO)C(=O)CCCn2nncc2CO[C@H]1CN(C)C(=O)Nc1ccc(C(C)(C)C)cc1,inactive
2,O=C1O[C@H](c2ccccc2)[C@H](c2ccccc2)N2[C@H]1[C@@H](C(=O)O)[C@]1(C(=O)Nc3ccc(C#CC4=CCCCC4)cc31)[C@H]2c1ccccc1OCCO,active
3,C[C@@H]1CN([C@@H](C)CO)C(=O)c2cc(NC(=O)c3ccccc3)ccc2O[C@@H](C)CCCCO[C@H]1CN(C)Cc1ccc2c(c1)OCO2,inactive
4,CO[C@@H]1CC[C@@H]2[C@H]1OCCN2C(=O)N(C)C,inactive
5,O=C([O-])C1=C(CSc2nnnn2CS(=O)(=O)[O-])CSC2C(NC(=O)C(O)c3ccccc3)C(=O)N12.[Na+].[Na+] (stereo not given),active
6,C[C@@H]1CN([C@@H](C)CO)C(=O)c2cc(NC(=O)Nc3ccc(F)cc3)ccc2O[C@@H](C)CCCCO[C@@H]1CN(C)C(=O)Cc1ccccc1,inactive
7,CCC(=O)NC[C@H](Cc1ccc(OCCc2nc(-c3ccccc3)oc2C)cc1)N/C(C)=C\C(=O)c1ccc(C(F)(F)F)cc1,inactive
8,C[C@H](CO)N1C[C@H](C)[C@@H](CN(C)C(=O)Nc2ccc3c(c2)OCO3)OCCCC[C@H](C)Oc2ccc(NC(=O)Nc3ccc(F)cc3)cc2C1=O,inactive
9,C[C@@H]1CCCCO[C@H](CN(C)C(=O)Nc2ccc(C(F)(F)F)cc2)[C@@H](C)CN([C@H](C)CO)C(=O)c2cc(NS(=O)(=O)c3cn(C)cn3)ccc2O1,inactive
10,C[C@@H]1CCCCO[C@@H](CN(C)C(=O)CCC(F)(F)F)[C@@H](C)CN([C@H](C)CO)C(=O)c2cc(NC(=O)NC3CCCCC3)ccc2O1,inactive
11,C[C@@H]1CN([C@@H](C)CO)C(=O)Cc2cc(NC(=O)Nc3ccccc3)ccc2O[C@@H]1CN(C)Cc1ccc(C(F)(F)F)cc1,inactive
12,C[C@H]1CN([C@@H](C)CO)C(=O)c2cccc(NC(=O)Nc3ccc(C(F)(F)F)cc3)c2O[C@H]1CN(C)C(=O)Nc1ccccc1,active
13,COc1cc(Nc2nc3ccccc3nc2NS(=O)(=O)c2ccc(NC(=O)c3ccc(C)c(OC)c3)cc2)cc(OC)c1,inactive
14,C[C@H]1CN([C@@H](C)CO)C(=O)c2cccc(NS(C)(=O)=O)c2O[C@@H]1CN(C)C(=O)Nc1ccc(C(F)(F)F)cc1,inactive
15,CC(C)[C@@H](N)c1nc2c([nH]1)CCCC2,inactive
16,CC1(C)SC2C(NC(=O)C(N)c3ccccc3)C(=O)N2C1C(=O)[O-].[Na+] (stereo not given),inactive
17,O=C(C[C@H]1CC[C@@H]2[C@H](COC[C@@H](O)CN2C(=O)Nc2cc(Cl)cc(Cl)c2)O1)N1CCOCC1,inactive
18,O=C(C[C@H]1CC[C@@H]2[C@H](COC[C@H](O)CN2C(=O)Nc2ccc(Cl)c(Cl)c2)O1)NCc1ccncc1,inactive
19,C[C@@H]1CCCCO[C@H](CN(C)C(=O)Nc2ccc(C(F)(F)F)cc2)[C@H](C)CN([C@H](C)CO)C(=O)c2cc(NS(=O)(=O)c3cn(C)cn3)ccc2O1,inactive
20,C[C@@H]1CN([C@H](C)CO)C(=O)c2cc(NC(=O)Nc3ccc4c(c3)OCO4)ccc2O[C@@H](C)CCCCO[C@@H]1CN(C)C(=O)CCC(F)(F)F,inactive
21,CO[C@@]12[C@@H]3N[C@@H]3CN1C1=C(C(=O)C(N)=C(C)C1=O)[C@@H]2COC(N)=O,active
22,CC[C@@H]1OC(=O)[C@H](C)[C@@H](O[C@H]2C[C@@](C)(OC)[C@@H](O)[C@H](C)O2)[C@H](C)[C@@H](O[C@@H]2O[C@H](C)C[C@H](N(C)C)[C@H]2O)[C@](C)(O)C[C@@H](C)/C(=N\OCOCCOC)[C@H](C)[C@@H](O)[C@]1(C)O,active
23,CO[C@H]1/C=C\O[C@@]2(C)Oc3c(C)c(O)c4c(O)c(c(/C=N/N=C/N5CCCCC5)c(O)c4c3C2=O)NC(=O)/C(C)=C\C=C/[C@H](C)[C@H](O)[C@@H](C)[C@@H](O)[C@@H](C)[C@H](OC(C)=O)[C@@H]1C,active

row,SMILES,growth inhibition call
1,CCNC(=O)[C@@H]1[C@@H](CO)[C@@H]2Cn3c(ccc(-c4ccc(OC)cc4)c3=O)[C@H]1N2S(C)(=O)=O,inactive
2,O=C1OC2(c3ccccc31)c1cc(I)c(O)c(I)c1Oc1c2cc(I)c(O)c1I,active
3,Cc1ccc(S(=O)(=O)N[C@@H]2CC[C@H](CCNC(=O)CN3CCOCC3)O[C@@H]2CO)cc1,inactive
4,C=C1C[C@]23CC[C@@H]4[C@@](C)(CCC[C@@]4(C)C(=O)O)[C@H]2CC[C@H]1C3,active
5,C[C@H](O)C#Cc1ccc2c(c1)O[C@H](CN(C)C(=O)c1ccccc1)[C@H](C)CN([C@H](C)CO)S2(=O)=O,inactive
6,C[C@H]1CN([C@@H](C)CO)C(=O)c2c(c3ccccc3n2C)-c2ccccc2CO[C@@H]1CN(C)Cc1ccc(C(=O)O)cc1,inactive
7,CC(C)NC(=O)N(C)C[C@H]1OCCCC[C@@H](C)Oc2ccc(NC(=O)C3CCCCC3)cc2C(=O)N([C@H](C)CO)C[C@H]1C,inactive
8,O=C(C[C@H]1C=C[C@H](NS(=O)(=O)c2ccc(F)cc2)[C@@H](CO)O1)N1CCC(Cc2ccccc2)CC1,inactive
9,Cn1c(=O)c2c(nc(NCCO)n2C)n(C)c1=O,inactive
10,CC(C)C[C@@H]1NC(=O)[C@@H](C(C)C)NC(=O)[C@@H]2CCCN2C(=O)[C@@H](CC(=O)O)NC(=O)[C@@H](Cc2c[nH]c3ccccc23)NC1=O,inactive
11,CON=C(C(=O)N[C@@H]1C(=O)N2C(C(=O)OCOC(=O)C(C)(C)C)=C(C=Cc3scnc3C)CS[C@H]12)c1csc(N)n1,active
12,C(=N\n1cnnc1)/c1ccco1,inactive
13,Cc1noc(C)c1NC(=O)N(C)C[C@@H]1Oc2ccc(NS(=O)(=O)c3cn(C)cn3)cc2CC(=O)N([C@H](C)CO)C[C@H]1C,inactive
14,CN(C)C1CCN(C(=O)c2cnc(-c3noc4cc(-c5cccc(C(F)(F)F)c5)ccc34)s2)CC1,inactive
15,C[C@@H]1CN([C@@H](C)CO)C(=O)c2cccc(NC(=O)Nc3ccc(C(F)(F)F)cc3)c2O[C@H]1CN(C)C(=O)NC1CCCCC1,inactive
16,COc1ccc(-c2ccc3cc(C(=O)O)ccc3c2)cc1C12CC3CC(CC(C3)C1)C2,inactive
17,COc1ccc(NC(=O)Nc2ccc3c(c2)C(=O)N([C@@H](C)CO)C[C@H](C)[C@@H](CN(C)S(=O)(=O)c2ccc(Cl)cc2)OCCCC[C@H](C)O3)cc1,inactive
18,CCOC(=O)c1ccc(N2NC(=O)/C(=C/c3ccc([N+](=O)[O-])o3)C2=O)cc1,inactive
19,C[C@@H]1CCCCO[C@H](CN(C)Cc2ccc(C(F)(F)F)cc2)[C@@H](C)CN([C@@H](C)CO)C(=O)c2cc(NS(=O)(=O)c3ccc(Cl)cc3)ccc2O1,inactive
20,COc1cccc(C#Cc2cnc3c(c2)C(=O)N([C@@H](C)CO)C[C@@H](C)[C@@H](CN(C)C(=O)C2CCOCC2)O3)c1,inactive
21,CO[C@H](CN(C)C(=O)C1CCOCC1)[C@H](C)CN(C(=O)Nc1ccc(C(F)(F)F)cc1)[C@@H](C)CO,active
22,CCc1oc2ccccc2c1C(=O)c1cc(Br)c(O)c(Br)c1,active
